An excerpt weighted towards active compounds, which were near 19% of everything screened.
DT40 TDP1 CPT: qHTS for Inhibitors of human tyrosyl-DNA phosphodiesterase 1 (TDP1): qHTS in cells in presence of CPT. chicken DT40 Tdp1-/-;hTDP1 cells + 20 nM CPT, ATP luminescence, 48 h. Potency, µM (doses to about 46.2 µM), usual class: inhibitors. actives 12% (n = 420,000). AID 686979, 2013; note: nearly all actives have a fitted effect of over 55% in size
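Chicken DT40 Tdp1-/- cells complemented with human TDP1, 400 cells/well, exposed to compounds plus 20 nM camptothecin for at least 48 h at 37 C; viability read as ATP content by CellTiter-Glo luminescence.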
HT1080-NT tox: qHTS for induction of synthetic lethality in tumor cells producing 2HG: qHTS for the HT-1080-NT fibrosarcoma cell line | HT-1080-NT fibrosarcoma viability, CellTiter-Glo ATP luminescence, 48 h | Potency, µM (series often up to 46.1 µM), most hits filed as cytotoxic | actives 1.6% (n = 360,000) | AID 686970, 2013;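 note: NT is the 2HG producing partner of a matched IDH1 knockdown line; nearly all actives have a fitted effect of over 55% in size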
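HT-1080-NT fibrosarcoma cells (2HG-overproducing), 750 cells/well in RPMI with 5% FBS, dosed after 2 h and incubated 48 h at 37C. CellTiter-Glo luminescence normalized to DMSO and no-cell wells; concentration-response curves fitted and classed.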
DT40 TDP1 no CPT: qHTS for Inhibitors of human tyrosyl-DNA phosphodiesterase 1 (TDP1): qHTS in cells in absence of CPT. DT40 Tdp1-/- hTDP1 cells, no CPT, ATP luminescence, 48 h. Potency, µM (top dose mostly 46.2 µM), most hits filed as inhibitors. actives 15% (n = 420,000). AID 686978, 2013; note: nearly all actives have a fitted effect of over 55% in size
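Readout: luminescence from CellTiter-Glo after 30 min in the dark at RT. Cells: DT40 Tdp1-/- with stable hTDP1, 400/well. Exposure: compounds alone, ≥48 hr, 37 °C.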
uPA surface inh: qHTS for Inhibitors of Cell Surface uPA Generation; Potency, µM (highest dose often 38.3 µM), most hits filed as inhibitors; actives 0.31% (n = 330,000); cell surface uPA generation assay, qHTS; active = well fitted inhibition curve with a large enough effect; inconclusive = small, poorly fitted or top-dose-only effect; inactive = no such curve, though single readings can be large or run the other way; tested in mouse RAW 264.7 cells; note: nearly all actives have a fitted effect of over 55% in size
IL-1B inflam inh: qHTS for Inhibitors of Inflammasome Signaling: IL-1-beta AlphaLISA Primary Screen; THP-1 LPS/ATP IL-1B secretion, AlphaLISA, 16 h; stronger effect = lower value; activity change, % at 57.5 µM; actives 4.7% (n = 360,000); AID 743279, 2014; in the data active = activity change below about -50%; inconclusive = mostly about -30% to -49%
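THP-1 cells pretreated 1 hr with compounds (up to 57.5 uM final), then stimulated with LPS (250 ng/mL final) plus ATP (1.25 mM final); secreted IL-1B measured by AlphaLISA after 16 hr, decreased signal indicating inhibition.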
HT1080 IDH1KD tx: qHTS for induction of synthetic lethality in tumor cells producing 2HG: qHTS for the HT-1080-IDH1KD cell line. HT-1080 IDH1 knockdown viability, ATP luminescence, 48 h. Potency, µM (series often up to 46.1 µM), usual class: cytotoxic. actives 2% (n = 360,000). AID 686971, 2013
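HT-1080-IDH1KD cells (IDH1 knocked down), 750/well in RPMI with 5% FBS, treated with compound 48 h at 37 degrees C. Viability by CellTiter-Glo luminescence, normalised to DMSO and no-cell wells; concentration-response curves classed.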
Numbers stand for hits; 0 = inactive; ? = inconclusive; - = no result shown; [ ] = dose if it differs, or a comment. Unless noted, calls come from the whole dose curve; as a rule, active = well fitted curve in the direction sought with a large enough effect; inconclusive = small, poorly fitted or top-dose-only effect, or another doubt; inactive = no such curve, though single readings can be large; an effect the other way counts as inactive or inconclusive.

SMILES	DT40 TDP1 CPT	HT1080-NT tox	DT40 TDP1 no CPT	uPA surface inh	IL-1B inflam inh	HT1080 IDH1KD tx
CCn1cc(C(=O)NCc2ccc3c(c2)OCO3)c(=O)c2cc(S(=O)(=O)N(C)C)ccc21	?	0	18.4µM	0	0	0
COc1ccccc1/C=C/C(=O)NCC(=O)N/N=C/c1ccc(C)o1	0	0	0	0	0	0
C/C(=N\NC(=O)c1cccs1)c1cccnc1	15µM	0	26µM	0	0	0
C#CCOCCOCCOCCNc1nc(N2CCN(C(=O)CCCCCCCCCCNC(=O)[C@@H](CCSC)n3cc(CCO)nn3)CC2)nc(N2CCN(C(=O)CCCCCCCCCCNC(=O)[C@H]([C@@H](C)CC)n3cc(CCCCCN)nn3)CC2)n1	?	?	16µM	?	-72	?
CC(C)(O)C#Cc1ccc(CN2CCC(n3nccc3NC(=O)C3CC3)CC2)cc1	0	0	0	0	0	0
CCOc1ccc(C2c3c(oc4ccc(C)cc4c3=O)C(=O)N2CCCN(C)C)cc1 (stereo not given)	0	-	0	-	-	-
O=C(Cn1cc(SCc2ccc(F)cc2)c2ccccc21)N1CCCCC1	16µM	-	16µM	-	-	-
COc1ccc(/C=C2\SC(=S)N(CC(=O)NCCO)C2=O)cc1	0	?	0	0	0	0
CCCOc1nc(N)c(C#N)c(-c2ccccc2F)c1C#N	16µM	0	?	0	0	0
Cc1noc2ncnc(N3CCCC3)c12	0	0	0	0	0	0
Cc1ccc2c(c1)c(=O)c1ccccc1n2CCCC(=O)Nc1cc(Cl)ccc1C	?	-	16.4µM	-	-	-
COc1cccc(/C=N\NC(=O)Cn2nnc3ccccc32)c1O	3.7µM	?	2.9µM	0	0	?
COc1ccc(-c2n[nH]c3c2cnc2ccc(F)cc23)cc1	0	-	0	-	-	-
CCOP(=O)(OCC)c1nc(-c2ccc(Cl)cc2Cl)oc1N1CCCCC1	11.6µM	18.4µM	18.4µM	0	-113.1	23.1µM
COc1ccccc1-c1c(C)nn2c(N3CCC4(CC3)OCCO4)cc(C)nc12	0	0	?	0	0	0
CCOc1ccc2ccc(OCC)c(/C=N/n3cnnc3)c2c1	0	0	?	0	-72.9	0
COc1ccc(CCNC(=O)c2ccc3c(c2)N(Cc2ccc(F)cc2)C(=O)CS3)cc1OC	15µM	-	16µM	-	-	-
COc1ccccc1/C=C/C(=O)OCC(=O)NC(=O)NC1CCCC1	0	0	0	0	0	0
Cc1[nH]n(-c2ccc([N+](=O)[O-])cc2)c(=O)c1C=NCCc1c[nH]c2ccccc12	12µM	?	?	0	0	?
CCOC(=O)Cc1csc(NC(=S)NC(=O)c2cc(OC)c(OC)c(OC)c2)n1	?	0	12µM	0	0	0
CCOC(=O)c1ccc(CN(Cc2ccccc2C)S(=O)(=O)c2ccc(C(C)(C)C)cc2)cc1	?	-	18µM	-	-	-
COc1ccc(C2CC(=O)c3cc(-c4nc(-c5cccc([N+](=O)[O-])c5)cs4)c(=O)n(-c4cccc(C)c4)c3C2)cc1 (stereo not given)	0	-	0	-	-	-
Cc1ccc(SCc2[nH]nc3c2C2(C(=O)N(C)c4ccccc42)C(C#N)=C(N)O3)cc1 (stereo not given)	0	14.6µM	?	0	0	?
COc1ccc(C(=O)N2CCN(c3cccc(Cl)c3)CC2)c(OC)c1	16µM	15µM	12µM	0	0	?
COc1cc(Cl)c(C)cc1NC(=O)CNC(=O)Cn1ccc2ccccc2c1=O	0	-	0	-	-	-
